Reference: the supplement of paper PMC6135742
Structures can show the parent of a compound that is named as a salt. Over roughly 2,600 compounds, “total cell number (DAPI+ nuclei) relative to DMSO vehicle control” has its median near -1.4; the lowest 2% begin near -23. The entries come from a sample that favours the lowest values as a whole.

tested on: jimpy (Plp1 jimpy) mouse iPSC-derived oligodendrocyte progenitor cells; assay: total cell number (DAPI+ nuclei) relative to DMSO vehicle control (SDs above negative control mean); higher = more surviving cells; settings: 10 µM; 3 days
Description: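 Primary phenotypic screen of >3,000 bioactive compounds (Selleck L1700 and Sigma LO1280 libraries) at a single dose of 10 µM. Compounds were added to jimpy (Plp1 mutant) mouse iPSC-derived OPCs at the start of thyroid hormone-induced oligodendrocyte differentiation, one well per compound in 384-well plates. After 3 days cells were stained for MBP, Sox10 and DAPI and imaged with an Operetta system. MBP+ oligodendrocyte number and total cell number were expressed as the number of SDs above the mean of the DMSO negative control on the same plate (n=16 control wells per plate). Hits were defined as >=4 SD for oligodendrocytes and >=2 SD for total cells.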

Row | SMILES | total cell number
1 | CCNC(=O)c1noc(-c2cc(C(C)C)c(O)cc2O)c1-c1ccc(CN2CCOCC2)cc1 | -26.3
2 | CCN(c1cc(-c2ccc(CN3CCOCC3)cc2)cc(C(=O)NCc2c(C)cc(C)[nH]c2=O)c1C)C1CCOCC1 | 2.45
3 | Cc1cc(C)c(CNC(=O)c2cc(-c3ccc(CN4CCOCC4)cc3)cc3c2cnn3C2CCCC2)c(=O)[nH]1 | 7.3
4 | CN[C@@H](C)C(=O)N[C@H](C(=O)N1CCC[C@H]1C(=O)Nc1snnc1-c1ccccc1)C1CCCCC1 | -4.08
5 | O=S(=O)(O)Oc1ccc(C(c2ccc(OS(=O)(=O)O)cc2)c2ccccn2)cc1 [Sodium Picosulfate] | 0.486
6 | O=C(O)C(=O)O.[NH-][C@@H]1CCCC[C@H]1[NH-].[Pt+2] [Oxaliplatin] | -23.4
7 | COc1ccc2c(Oc3ccc(NC(=O)c4c(C)n(CC(C)(C)O)n(-c5ccccc5)c4=O)nc3)ccnc2c1 | -3.37
8 | CCOC(=O)CC(=O)N1CCSC1COc1ccccc1OC (stereo not drawn) [Moguisteine] | -1.39
9 | NC1(c2ccc(-c3nc4ccn5c(=O)[nH]nc5c4cc3-c3ccccc3)cc2)CCC1 | -25.6
10 | CC1=C(C(=O)O)N2C(=O)[C@@H](NC(=O)[C@H](N)C3=CCC=CC3)[C@H]2SC1 [Cephradine] | -1.61
11 | CN(C)CCC(c1ccc(Cl)cc1)c1ccccn1 (racemic) [(±)-Chlorpheniramine maleate] | -2.22
12 | C=CC(=O)Nc1ccc2ncnc(Nc3ccc(OCc4cccc(F)c4)c(Cl)c3)c2c1 | -12.9
13 | CCOc1cc2ncc(C#N)c(Nc3ccc(F)c(Cl)c3)c2cc1NC(=O)/C=C/CN(C)C [Pelitinib (EKB-569)] | -27.4
14 | COc1cc2nccc(Oc3ccc(NC(=O)C4(C(=O)Nc5ccc(F)cc5)CC4)cc3)c2cc1OC | -20
15 | COc1cc2ncnc(Nc3ccc(Cl)cc3F)c2cc1OC | -8.14
16 | COc1cc(C(C)=O)ccc1OCCCN1CCC(c2noc3cc(F)ccc23)CC1 [Iloperidone] | -2.6
17 | COc1cc2ncnc(Nc3ccc(F)c(Cl)c3)c2cc1NC(=O)/C=C/CN1CCCCC1 | -11.6
18 | COc1cc2c(Oc3ccc(NC(=O)C4(C(=O)Nc5ccc(F)cc5)CC4)cc3F)ccnc2cc1OCCCN1CCOCC1 | -27
19 | CCOc1cc2ncc(C#N)c(Nc3ccc(OCc4ccccn4)c(Cl)c3)c2cc1NC(=O)/C=C/CN(C)C [Neratinib (HKI-272)] | -12.8
20 | COc1cc2ncnc(Nc3ccc(F)c(Cl)c3)c2cc1OCCCN1CCOCC1 [Gefitinib (ZD1839)] | -20.6
21 | CCOc1cc(C(=O)Nc2ccc(Cl)c(-c3nc4ccccc4[nH]3)c2)cc(OCC)c1OCC | -2.15
22 | C=CC(=O)Nc1cc2c(Nc3ccc(F)c(Cl)c3)ncnc2cc1OCCCN1CCOCC1 [Canertinib (CI-1033)] | -24.4
23 | CN(C)C/C=C/C(=O)Nc1cc2c(Nc3ccc(F)c(Cl)c3)ncnc2cc1O[C@H]1CCOC1 [Afatinib (BIBW2992)] | -25.6
